± gives the standard deviation of the averaged measurements.
Test system: human monocyte-derived macrophages (polarized)
Assay: cell shape (eccentricity) Z-score vs DMSO control; higher = more elongated, M2-like morphology
Conditions: 5 µM; 24 h; macrophage state: M1-polarized (IFNg + TNFa), cytokines present during treatment
Procedure: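 Primary-screen hits were rescreened on polarized hMDMs with the differentiating cytokines (IL-4 + IL-13 or IFNg + TNFa) kept in the medium during treatment with compound at 5 uM for 24 h. The eccentricity Z-score vs DMSO wells is averaged over experiments.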

Compound | cell shape (Z-score)
CC(C)C[C@@H](C=O)NC(=O)[C@H](CC(C)C)NC(=O)[C@H](CC(C)C)NC(=O)OCc1ccccc1 | 4.21
CCOc1cc2ncc(C#N)c(Nc3ccc(OCc4ccccn4)c(Cl)c3)c2cc1NC(=O)/C=C/CN(C)C | 0.0624
COc1cc(-c2ccc(=O)[nH]n2)ccc1OC(F)F | -4.29
CN(C)CC[C@H](CSc1ccccc1)Nc1ccc(S(=O)(=O)NC(=O)c2ccc(N3CCN(Cc4ccccc4-c4ccc(Cl)cc4)CC3)cc2)cc1[N+](=O)[O-] | 0.862
Cc1c(NC(=O)c2cccnc2)c(=O)n(-c2ccccc2)n1C | 1.43
Cc1c(C(N)=O)cc([N+](=O)[O-])cc1[N+](=O)[O-] | 3.38
C[C@H](CO)N1C[C@H](C)[C@H](CN(C)C(=O)Nc2cc(F)ccc2F)Oc2cc(C#CC3CCCC3)ccc2S1(=O)=O | -2.86
O=c1cc(-c2ccc(O)cc2)oc2cc(O)cc(O)c12 | 0.0357
COc1c(OC)c(O)c2c(=O)c(O)c(-c3ccccc3)oc2c1OC | 5.45
CS(=O)(=O)c1cccc(CNc2nc(Nc3ccc4c(c3)CCC(=O)N4)ncc2C(F)(F)F)c1 | -3.99
c1ccc(-c2[nH]ncc2-c2ccnc3ccccc23)nc1 | 2.26
CC1C(=O)C(=O)[C@@H]2O[C@@H]2C1=O (stereo not given in full) | -0.0615
O=C(Cc1ccc(-c2ccc(OCCN3CCOCC3)cc2)cn1)NCc1ccccc1 | 9.67
COc1ccc(N(C(=O)c2ccccc2)S(=O)(=O)c2cc(OC)ccc2OC)cc1 | -2.07
CCN(CC)C(=S)SSC(=S)N(CC)CC | -3.98
Cc1c(-c2ccnc(Nc3ccc(N4CCNCC4)cc3)n2)sc(=O)n1C | 7.79
CC(C)(C)OC(=O)Nc1ccc(-c2cc(C(=O)NCCCCCCC(=O)NO)no2)cc1 | -0.14
CC(C(=O)Nc1cccc(/N=C/c2c(O)ccc3ccccc23)c1)c1ccccc1 (stereo not given) | 3.72
O=C(O)C[C@H](O)C[C@H](O)/C=C/c1c(C2CC2)nc2ccccc2c1-c1ccc(F)cc1 | 5.72
CC(C)CNc1ccnc(NCc2csc(-c3ccccc3)n2)n1 | -11.9
O=c1ncccn1[C@@H]1O[C@H](CO)[C@@H](O)[C@H]1O | -0.513
Nc1nc(N)c2nc(-c3cccc(O)c3)c(-c3cccc(O)c3)nc2n1 | 2.64
O=Nc1c(-c2c(O)[nH]c3cc(Br)ccc23)[nH]c2ccccc12 | -13.2
C=C1CC[C@@H]2[C@](C)(CO[C@@H]3O[C@H](CO)[C@@H](O)[C@H](O)[C@H]3O)CCC[C@@]2(C)[C@@H]1CCC1=CCOC1=O | -4.62
C[C@@]1(C(=O)Nc2ccc(F)nc2)CCCN1c1nc(Nc2cc(C3CC3)n[nH]2)c2cccn2n1 | 5.79
COc1cccc(NC(=O)/C=C/c2ccc(Cl)cc2)c1 | 4.58
O=C(c1ccc(/C=C/c2n[nH]c3ccccc23)cc1)N1CCNCC1 | 28.4
C[C@@H](Oc1cc(-c2cnn(C3CCNCC3)c2)cnc1N)c1c(Cl)ccc(F)c1Cl | 7.6
CC1(C)CCC(CN2CCN(c3ccc(C(=O)NS(=O)(=O)c4ccc(NCC5CCOCC5)c([N+](=O)[O-])c4)c(Oc4cnc5[nH]ccc5c4)c3)CC2)=C(c2ccc(Cl)cc2)C1 | 4.11

Same assay, conditions: 5 µM; 24 h; macrophage state: M2-polarized (IL-4 + IL-13), cytokines present during treatment

Compound | cell shape (Z-score)
CC1Nc2ccc(Cl)cc2S(=O)(=O)N1 (stereo not given) | -1.89
COc1ccc(C(=O)CC2(O)C(=O)Nc3c(Cl)ccc(Cl)c32)cc1 (stereo not given) | -16.1
COc1cc(O)c2c(=O)c(OC)c(-c3ccc(OC)c(OC)c3)oc2c1 | -8.25
Cc1nc(Nc2n[nH]c3c2CN(C(=O)N[C@H](CN(C)C)c2ccccc2)C3(C)C)c2sccc2n1 | -7.51
COc1ccc(/C=C/C(=O)O)cc1OC | 1.19
COC(=O)Nc1nc2ccc(SC(C)C)cc2[nH]1 | 0.135
O=C(Nc1nc2ccc(NC(=O)C34CC5CC(CC(C5)C3)C4)cc2s1)c1ccccc1 | -6.86
CCN(CCCCOC(=O)c1ccc(OC)c(OC)c1)C(C)Cc1ccc(OC)cc1 (stereo not given) | -4.84
CC1=CC[C@@]2(C)CC[C@@](O)(C(C)C)[C@@H]2[C@@H](O)C1 | -2.34 ± 1.2
C=C1C(=O)O[C@H]2[C@H]1CC/C(C)=C/CC[C@@]1(C)O[C@@H]21 [Parthenolide] | -1.29
CC1(C)O[C@@H]2C[C@H]3[C@@H]4CCC5=CC(=O)CC[C@]5(C)[C@@]4(F)[C@@H](O)C[C@]3(C)[C@]2(C(=O)CCl)O1 | -13.7

From the supplement of paper PMC7858590
